VDR inh – vitamin D3 receptor (human) inhibition; VDR-SRC2-3 peptide fluorescence polarization, 2 h; Potency, µM, for inactives: max response, negative = inhibition, actives largely listed as inhibitors; hit rate 0.93% among 400,000; AID 504847
Target sequence (P11473 whole entry, looked up): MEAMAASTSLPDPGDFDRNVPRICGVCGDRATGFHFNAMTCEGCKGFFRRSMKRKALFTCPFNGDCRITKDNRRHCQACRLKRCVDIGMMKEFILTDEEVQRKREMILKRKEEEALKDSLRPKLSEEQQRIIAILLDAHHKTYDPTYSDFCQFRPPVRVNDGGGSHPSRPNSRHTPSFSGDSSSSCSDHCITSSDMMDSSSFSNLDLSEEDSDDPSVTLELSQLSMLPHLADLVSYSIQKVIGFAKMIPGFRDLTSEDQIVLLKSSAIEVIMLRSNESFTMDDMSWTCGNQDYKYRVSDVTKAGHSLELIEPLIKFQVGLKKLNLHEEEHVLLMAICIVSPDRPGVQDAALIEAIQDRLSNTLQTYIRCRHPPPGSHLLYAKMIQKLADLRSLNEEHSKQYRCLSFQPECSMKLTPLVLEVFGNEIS
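Reagent solutions, kept cold and dark, are dispensed first; compounds are then pinned in at 23 nl, plates briefly spun, and incubated 2 h at ambient temperature. Inhibition of VDR–SRC2-3 peptide binding is read by fluorescence polarization.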
DT40 TDP1 CPT – growth inhibition of DT40 Tdp1-/-;hTDP1 cells with camptothecin (screen for TDP1 inhibitors). Potency, µM (highest dose often 46.2 µM), for the others: top-dose activity change, negative = growth inhibition, hits mostly inhibitors. hit rate 12% among 420,000. chicken DT40 Tdp1-/-;hTDP1 cells + 20 nM CPT, ATP luminescence, 48 h; note: nearly all actives have a fitted effect of over 55% in size
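Chicken DT40 Tdp1-/- cells complemented with human TDP1, 400 cells/well, exposed to compounds plus 20 nM camptothecin for at least 48 h at 37 C; viability read as ATP content by CellTiter-Glo luminescence.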
PLK1 PBD inh – blocks phosphopeptide binding to human PLK1 polo-box domain | hit rate 2.8% among 360,000 | Plk1 PBD binding of FITC phosphopeptide, fluorescence polarization | Potency, µM, for inactives: max response, negative = inhibition, usual class: inhibitors | P53350; note: series mostly up to about 57 µM; nearly all actives have a fitted effect of over 65% in size
GCN5L2 inh – inhibitors of human GCN5L2 histone acetyltransferase; Q92830; GCN5L2 HAT assay, ThioGlo1 CoA-SH fluorescence; Potency, µM (series often up to 58.9 µM), without a hit: top-dose activity change, negative = inhibition, actives largely listed as inhibitors; hit rate 0.21% among 390,000
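GCN5L2 (20 nM) in 50mM HEPES pH 7.5, 0.1mM EDTA, 0.01% Tween-20 preincubated 15 min with compounds at room temperature. Reaction started with H3(1-25) 75uM, acetyl-CoA 70uM, ThioGlo1 50uM; CoA-thiol fluorescence (Ex340/Em540) read at 0 and 20 min.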
TDP1 cell noCPT – qHTS for Inhibitors of human tyrosyl-DNA phosphodiesterase 1 (TDP1): qHTS in cells in absence of CPT. hit rate 15% among 420,000. DT40 Tdp1-/- hTDP1 cells, no CPT, ATP luminescence, 48 h. Potency, µM (highest dose often 46.2 µM), without a hit: at the highest dose activity change, negative = growth inhibition, actives largely listed as inhibitors; note: nearly all actives have a fitted effect of over 55% in size
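Readout: luminescence from CellTiter-Glo after 30 min in the dark at RT. Cells: DT40 Tdp1-/- with stable hTDP1, 400/well. Exposure: compounds alone, ≥48 hr, 37 °C.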
TDP1 block – blocks human tyrosyl-DNA phosphodiesterase 1. Q9NUW8. recombinant TDP1, AlphaScreen DNA substrate cleavage. Potency, µM (top dose mostly 130 µM), inactives show top-dose activity change, negative = inhibition, most hits filed as inhibitors. hit rate 0.28% among 350,000. AID 485290; note: nearly all actives have a fitted effect of over 40% in size
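Signal: AlphaScreen proximity between streptavidin donor and anti-FITC acceptor beads on intact substrate. Reaction: Tdp1 1 nM, substrate 15 nM final, 5 min RT after 15 min compound preincubation.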
Active calls of the source: *; ! = repeats disagree; [ ] = another dose, or the depositor's remark. Sampled rows, rich in hits. Any-hit rate of the full collection: about 18%. Calls come from the whole dose curve; as a rule, active = well fitted curve in the direction sought with a large enough effect; inconclusive = small, poorly fitted or top-dose-only effect, or another doubt; inactive = no such curve, though single readings can be large; an effect the other way counts as inactive or inconclusive. % is set by controls: 0 for no effect and ±100 for the full control effect; potency is the fitted concentration of half-maximal effect.

Results for C/C(=N\NC(=S)Nc1ccccc1C)c1cc2ccccc2o1 ?
VDR inh: -24.2%; DT40 TDP1 CPT: 4.11µM*; PLK1 PBD inh: -3.3%; GCN5L2 inh: -6.3%; TDP1 cell noCPT: 5.17µM*

How did COc1ccc(OC)c(C2=Nn3c(nnc3-c3ccccc3C)SC2)c1 do in these assays?
TDP1 block: 11.5%

Results for CC1=NN(C(=O)c2ccccc2)C(O)(c2ccc(Br)cc2)C1 (stereo not drawn) ?
VDR inh: 9.7%; DT40 TDP1 CPT: 5.8µM*; PLK1 PBD inh: -6.0%; GCN5L2 inh: -0.7%; TDP1 cell noCPT: inconclusive; TDP1 block: 2.5%

Results for O=C1SC(SCc2ccccc2Cl)=N/C1=C\c1ccc(C(=O)O)cc1 ?
VDR inh: inconclusive; DT40 TDP1 CPT: -19.0%; PLK1 PBD inh: 16.8µM*; GCN5L2 inh: -8.5%; TDP1 cell noCPT: -24.3%

What do the screens show for `COc1ccccc1N1CCN(C(=O)C(=O)c2cccc([N+](=O)[O-])c2)CC1`?
DT40 TDP1 CPT: inconclusive; PLK1 PBD inh: -5.9%; TDP1 cell noCPT: inconclusive

Results for O=C(/C=C/c1cccc(O)c1)c1cccnc1 ?
VDR inh: 56.2µM*; DT40 TDP1 CPT: 8.2µM*; PLK1 PBD inh: inconclusive; GCN5L2 inh: -6.2%; TDP1 cell noCPT: 23.1µM*; TDP1 block: 2.7%

How did CC(C)(C)c1ccc(CC(=O)N2CCC2(C)C(=O)Nc2ccc(F)cc2F)cc1 (stereo not drawn) do in these assays?
DT40 TDP1 CPT: 23.1µM*; PLK1 PBD inh: 1.0%; TDP1 cell noCPT: 16.4µM*

How did CCCSCCCNC(=O)C1CCN(c2nc3ccccc3nc2C(F)(F)F)CC1 do in these assays?
VDR inh: 0.2%; DT40 TDP1 CPT: 20.6µM*; GCN5L2 inh: 5.4%; TDP1 cell noCPT: 16.4µM*; TDP1 block: -2.6%

What do the screens show for `CCCCNC(=O)Cc1coc2ccc3ccccc3c12`?
VDR inh: -0.5%; DT40 TDP1 CPT: inconclusive; PLK1 PBD inh: -12.9%; GCN5L2 inh: -6.3%; TDP1 cell noCPT: inconclusive; TDP1 block: 3.8%

Results for C=CCn1c(C)cc(C(=O)Cn2c(C(C)O)nc3ccccc32)c1C (stereo not drawn) ?
VDR inh: 3.4%; DT40 TDP1 CPT: 20.6µM*; PLK1 PBD inh: -2.1%; GCN5L2 inh: 13.6%; TDP1 cell noCPT: 9.2µM*; TDP1 block: -2.9%

Results for CC(C)OCCCn1c(-c2ccc(Br)cc2)c[nH]c1=S ?
VDR inh: -8.8%; DT40 TDP1 CPT: inconclusive; PLK1 PBD inh: -20.5%; GCN5L2 inh: -9.7%; TDP1 cell noCPT: inconclusive; TDP1 block: 0.0%

Results for Cc1c(Cl)c([N+](=O)[O-])nn1CCCC(=O)N1CCN(c2ccccc2)CC1 ?
VDR inh: 12.3%; DT40 TDP1 CPT: 14.6µM*; PLK1 PBD inh: -8.5%; GCN5L2 inh: -6.0%; TDP1 cell noCPT: -16.1%; TDP1 block: 2.0%

What do the screens show for `c1ccc(-c2nc(N3CCCCCC3)c3ccccc3n2)nc1`?
VDR inh: 2.8%; DT40 TDP1 CPT: 2.06µM*; PLK1 PBD inh: -5.1%; GCN5L2 inh: -3.7%; TDP1 cell noCPT: 2.31µM*; TDP1 block: 13.5%

How did CCc1ccc(NC(=O)C2CCCN(S(=O)(=O)c3ccc4c(c3)oc(=O)n4C)C2)cc1 (stereo not drawn) do in these assays?
VDR inh: -9.8%; DT40 TDP1 CPT: -18.9%; GCN5L2 inh: 1.4%; TDP1 cell noCPT: -26.9%; TDP1 block: 1.3%

How did CCc1nnc(N2CCN(c3ncnc4c3oc3ccccc34)CC2)s1 do in these assays?
VDR inh: -2.3%; DT40 TDP1 CPT: 18.4µM*; PLK1 PBD inh: -18.6%; GCN5L2 inh: 0.7%; TDP1 cell noCPT: 18.4µM*; TDP1 block: 6.8%

What do the screens show for `CC(=O)N1CCC(C(=O)N2CCN(S(=O)(=O)c3ccc(F)cc3)CC2)CC1`?
VDR inh: -16.7%; DT40 TDP1 CPT: -0.1%; PLK1 PBD inh: -6.7%; GCN5L2 inh: -1.7%; TDP1 cell noCPT: 18.4µM*; TDP1 block: 0.8%

How did CCOc1ccc(-n2nc(CO)c(C(=O)NCCCc3ccccc3)n2)cc1 do in these assays?
VDR inh: -2.7%; DT40 TDP1 CPT: 14.6µM*; GCN5L2 inh: -15.1%; TDP1 cell noCPT: 23.1µM*; TDP1 block: -2.3%

How did COc1cc(NC(=O)CNC(=O)Cn2ccc3ccccc3c2=O)cc(OC)c1OC do in these assays?
VDR inh: 17.8%; DT40 TDP1 CPT: -20.2%; PLK1 PBD inh: -7.2%; GCN5L2 inh: -12.4%; TDP1 cell noCPT: inconclusive; TDP1 block: -5.0%

What do the screens show for `Cc1ccc2[nH]c(=O)c(CN(Cc3ccc4c(c3)OCO4)Cc3nnnn3Cc3ccco3)cc2c1`?
VDR inh: 8.3%; DT40 TDP1 CPT: 11.6µM*; PLK1 PBD inh: -11.9%; GCN5L2 inh: -2.9%; TDP1 cell noCPT: inconclusive; TDP1 block: 7.2%

How did CCn1cc(C(=O)N[C@@H](CCSC)C(=O)NCCCOC)c(=O)c2cc3c(cc21)OCO3 do in these assays?
VDR inh: -11.6%; DT40 TDP1 CPT: -0.9%; PLK1 PBD inh: -0.6%; GCN5L2 inh: -14.8%; TDP1 cell noCPT: 1.5%

Results for CCS(=O)(=O)c1ccc2oc(Nc3ccc(OC)cc3)nc2c1 ?
VDR inh: -0.7%; DT40 TDP1 CPT: 13.9%; PLK1 PBD inh: 2.8%; GCN5L2 inh: -6.1%; TDP1 cell noCPT: -19.3%; TDP1 block: 2.5%

How did Cc1ccc(S(=O)(=O)NC(=O)C2(C)CCN2C(=O)C2CC2)cc1 (stereo not drawn) do in these assays?
DT40 TDP1 CPT: 6.4%; PLK1 PBD inh: -1.2%; TDP1 cell noCPT: 7.4%

How did Cc1cc(N2CCCC2)nc2ccccc12 do in these assays?
VDR inh: 6.2%; DT40 TDP1 CPT: inconclusive; PLK1 PBD inh: -11.7%; GCN5L2 inh: -5.5%; TDP1 cell noCPT: inconclusive; TDP1 block: 5.4%

Results for CCN(Cc1ccccc1)C(=O)CN1C(=O)COc2ccc(S(=O)(=O)N3CCCCCC3)cc21 ?
VDR inh: -16.8%; DT40 TDP1 CPT: 20.6µM*; PLK1 PBD inh: -5.6%; GCN5L2 inh: -5.4%; TDP1 cell noCPT: 23.1µM*; TDP1 block: 3.9%

How did Fc1ccc(CNc2ncnc3c2cnn3-c2ccccc2)cc1 do in these assays?
VDR inh: 8.2%; DT40 TDP1 CPT: inconclusive; PLK1 PBD inh: -6.6%; TDP1 cell noCPT: inconclusive; TDP1 block: 5.1%

From PubChem
